CDK5 p35 inh = inhibitors of human CDK5/p35 kinase; Recombinant CDK5/p35, ADP-Glo luminescence, 60 min; inhibition, % at 10 µM; 330,000 tested, 0.01% active; AID 488839;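 active = highest replicate inhibition of at least 50% and at least 75% of replicates reaching 50%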;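 note: plate controls were DMSO neutral control for no effect and GW8510 at 10 µM for full effect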
Target sequence (Q00535 whole entry, looked up): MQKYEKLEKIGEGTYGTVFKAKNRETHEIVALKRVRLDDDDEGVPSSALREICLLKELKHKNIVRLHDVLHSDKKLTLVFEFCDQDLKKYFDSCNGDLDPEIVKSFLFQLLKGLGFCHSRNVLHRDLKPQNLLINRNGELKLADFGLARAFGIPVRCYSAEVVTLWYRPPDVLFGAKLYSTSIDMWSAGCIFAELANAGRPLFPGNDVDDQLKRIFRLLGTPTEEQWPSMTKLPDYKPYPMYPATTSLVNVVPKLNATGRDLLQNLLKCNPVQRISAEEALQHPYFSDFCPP
Target sequence (Q15078 whole entry, looked up): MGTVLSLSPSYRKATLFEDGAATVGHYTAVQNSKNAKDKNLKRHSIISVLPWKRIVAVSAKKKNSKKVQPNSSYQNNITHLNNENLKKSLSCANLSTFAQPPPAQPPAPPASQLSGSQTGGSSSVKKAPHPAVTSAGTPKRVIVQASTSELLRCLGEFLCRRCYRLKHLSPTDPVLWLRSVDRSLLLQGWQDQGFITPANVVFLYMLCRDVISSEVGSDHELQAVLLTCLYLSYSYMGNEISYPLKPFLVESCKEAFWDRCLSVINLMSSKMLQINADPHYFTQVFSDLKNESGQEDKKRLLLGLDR
SMARCA2 act = SMARCA2 function activation, primary screen | MG213 cells, MMTV-luciferase reporter, dexamethasone, overnight | activation, % at 9.1 µM | 370,000 tested, 1% active; in the data active = activation above about 7.8%;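 note: 0% = vehicle wells and 100% = reference activator wells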
esBAF inh = blocks esBAF chromatin remodeling in mouse ES cells; Bmi1-luciferase knock-in reporter, 24 h; 100% = twice the neutral-well signal; reporter increase, % at 12.5 µM; 350,000 tested, 2% active; AID 602393; in the data active = activation above about 40%;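 note: 0% = median of the plate's neutral control wells and 100% = double that signal; a rise in the Bmi1 reporter signal indicates esBAF inhibition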
dFosB activator = enhances mouse delta FosB homodimer DNA binding. 340,000 tested, 0.99% active. AID 493131. purified delta FosB, TAMRA-CDK5 oligo fluorescence polarization; percent of positive-control signal above neutral wells. activation, % at 25 µM. P13346;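 active = mean activation above about 17%, with every replicate also reaching it, limit read from the data, passing the limit was not always enough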
Rtt109 Vps75 = C. albicans Rtt109 histone acetyltransferase inhibition; 330,000 tested, 0.16% active; inhibition, % at 34.9 µM; purified Rtt109/Vps75, ThioGlo CoA-SH fluorescence, 4 h; AID 540336;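 active = inhibition of at least 50% in every replicate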
Dyrk1A ADPGlo = blocks rat Dyrk1A kinase activity; inhibition, % at 12.5 µM; ADP-Glo luminescence, NFATc1 peptide; Q63470; AID 504441; 310,000 tested, 0.43% active; in the data active = inhibition above about 50%;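 note: plate controls were vehicle with enzyme for no effect and no enzyme for full effect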
SMARCA2 act conf = confirmation of SMARCA2 (BRM) function activators; shares compounds with SMARCA2 act; MG213 cells, MMTV-luciferase with dexamethasone, luminescence, overnight; MG213 cells expressing E1A, Rb sequestered; DMSO wells 0%, reference activator 100%; activation, % at 9.1 µM; 3,500 tested, 30% active;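 active = activation above its plate's cutoff, the mean activation of tested wells plus 3 SD, cut at about 7.9% in these data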
GAL4-VP16 Luc = GAL4-VP16 reporter activation counter-screen; shares compounds with SMARCA2 act; HEK293 GAL4-VP16 pG5luc reporter, luciferase luminescence; scaled: DMSO wells 0%, SAHA wells 100%; activation, % at 9.1 µM; 3,500 tested, 41% active; AID 686939;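 active = activation above the solvent-only control well mean plus 3 SD, averaged across control plates, cut at about 5.2% in these data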
* marks the source's active call; other numbers are inactive results; x = no result given. An excerpt weighted towards active compounds, which were near 3.2% of everything screened.

SMILES	CDK5 p35 inh	SMARCA2 act	esBAF inh	dFosB activator	Rtt109 Vps75	Dyrk1A ADPGlo	SMARCA2 act conf	GAL4-VP16 Luc
OC1CCCC1NCc1ccnc2cc(Cl)ccc12 (configuration not stated)	2	-3	-1	-2	-8	1	x	x
CCOc1ccccc1NC(=O)C(=O)/C=C(\O)c1cc(OC)ccc1OC	-1	-3	-2	1	14	-3	x	x
CC(=O)Nc1ccc(C(=O)OCC(=O)N2CCCC2=O)cc1	-12	8.9*	-2	-5	2	4	0	1
CCCNC(=O)N(C)C[C@@H]1Oc2cc(C#CC3CC3)ccc2S(=O)(=O)N([C@H](C)CO)C[C@@H]1C	x	x	0	x	x	x	x	x
CN(C)CCCN(C(=O)c1ccc(S(=O)(=O)N2CCCCCC2)cc1)c1nc2ccc(F)cc2s1	-1	-2	5	0	41	3	x	x
CCc1sc(NC(C)=O)nc1-c1ccccc1	0	-3	0	1	x	-9	x	x
CNc1c([N+](=O)[O-])cnn1-c1ccc(Cl)cc1Cl	1	1	-5	6	3	-1	x	x
CN(C)c1ccc(NC(=O)/C=C/c2ccccc2Cl)cc1	1	8.2*	x	-9	56*	-5	7	11*
Cc1ccc(-c2nnc(NC(=O)c3ccco3)s2)cc1	0	9.2*	-29	-2	-10	-4	13*	12*
O=C(Nc1ccccc1Br)C1CCN(C(=O)Cc2ccccc2)CC1	1	9.0*	x	2	-14	x	-3	2
CCOC(=O)c1cc2cc3ccccc3cc2[nH]1	1	5	22	-14	-1	2	x	x
C[C@H](CO)N1C[C@H](C)[C@H](CN(C)C(=O)Nc2ccc3c(c2)OCO3)Oc2ccc(NC(=O)c3ccncc3)cc2C1=O	x	x	34	x	x	x	x	x
Oc1ccc(Cl)cc1CNc1ccc(Br)cn1	-4	9.9*	75*	-6	-6	-4	11*	10*
COc1ccc(S(=O)(=O)N2C[C@@H](O)COC[C@H]3O[C@@H](CC(=O)NCc4ccc(Cl)c(Cl)c4)CC[C@@H]32)cc1	x	x	2	x	x	x	x	x
Cc1ccc(S(=O)(=O)N2CC[C@@H]3[C@H](CO)Nc4ccc(-c5ccccc5F)cc4[C@@H]32)cc1	x	x	-11	x	x	x	x	x
O=C(/C=C/c1ccc2c(c1)OCCO2)c1ccccc1	2	17*	x	-10	8	x	10*	9.1*
Cc1ccc(C(=O)c2cc(C)sc2NC(=O)CN2CCN(C(=O)c3ccco3)CC2)cc1	1	8.8*	4	-3	11	0	0	0
O=C(CSc1nnc(-c2ccncc2)n1Cc1ccco1)OC1CCCCC1	1	x	6	-4	6	0	x	x
COc1ccccc1OCCn1nnc2ccccc21	0	11*	37	1	-2	10	7	5
O=C(Nc1ccccn1)c1ccc(C(=O)Nc2ccccn2)cc1	0	x	28	0	0	x	x	x
c1ccc(Nc2nc3ccccc3o2)cc1	3	13*	17	6	-3	5	6	8.4*
CCN(CC)c1ccc(Nc2cc3n(c(=O)n2)CCc2cc(OC)c(OC)cc2-3)cc1	4	14*	x	-6	-1	2	18*	3
CN(CCc1ccccn1)C(=O)c1cccnc1Oc1ccccc1	-1	12*	-5	5	-9	x	-1	2
N#Cc1cccc(NCC(=O)Nc2ccc3c(c2)OCCO3)c1	-1	9.8*	x	-10	0	-3	8	3
CCCC(=O)O[C@]1(C(=O)COC(C)=O)CC[C@H]2[C@@H]3C[C@H](F)C4=CC(=O)C=C[C@]4(C)[C@@]3(F)[C@@H](O)C[C@@]21C	-1	11*	-5	-15	1	2	-3	2
SMILES	CDK5 p35 inh	SMARCA2 act	esBAF inh	dFosB activator	Rtt109 Vps75	Dyrk1A ADPGlo	SMARCA2 act conf	GAL4-VP16 Luc
COc1cccc(NC(=O)c2ncc(Cl)c(Cl)c2Cl)c1	-2	8.7*	5	-12	0	x	6	2
CSc1nc(SCC(=O)NC(c2ccccc2)c2ccccc2)c2c3c(sc2n1)CN(C)CC3	0	12*	-3	11	-10	2	-4	0
Cc1ccc(-n2nnc(-c3cnc4ccccc4c3)n2)cc1	1	7	-37	3	-6	-4	x	x
COc1ccc(Cl)cc1Nc1nc(N)c2ccccc2n1	-2	-2	13	14	4	-8	x	x
S=C(Nc1ccccc1)c1ccccn1	-1	8.2*	80*	-3	7	-6	30*	9.4*
O=C(C[C@@H]1CC[C@H](NC(=O)c2ccccc2)[C@H](CO)O1)NCc1ccc(Oc2ccccc2)cc1	x	x	-1	x	x	x	x	x
CCOC(=O)c1c(NC(=O)COC(=O)CCCOc2ccc(OC)cc2)sc(C(=O)N(C)C)c1C	0	8.3*	-6	-16	5	x	-1	0
CCS(=O)(=O)N[C@H]1C=C[C@@H](CC(=O)N2CCCCC2)O[C@@H]1CO	x	x	3	x	x	x	x	x
COCCn1c(/C=C/c2ccccc2)nc2ccccc21	3	9.2*	37*	1	4	x	7	13*
COc1ccccc1NC(=O)CCN1C(=O)c2ccccc2C1=O	0	9.5*	-3	1	5	-5	-3	-1
CCOC(=O)c1c(C)[nH]c(N=Nc2ccc(OC)cc2)c1C	1	9.3*	x	-14	5	-4	4	7.7*
O=C(CCc1ccccc1)Nc1ccc2c(c1)OCCO2	0	8.2*	27	-7	3	-7	10*	11*
C[C@H](CO)N1C[C@H](C)[C@@H](CN(C)Cc2ccccc2)Oc2ncc(C#CC3(O)CCCC3)cc2C1=O	x	x	4	x	x	x	x	x
O=C(C[C@H]1CC[C@H]2[C@@H](COC[C@@H](O)CN2C(=O)Nc2cccc(F)c2)O1)NCc1ccccc1Cl	x	x	33	x	x	x	x	x
COc1ccc(Nc2c(-c3cc4ccccc4o3)nc3nc(C)cc(C)n23)cc1	x	8.6*	x	x	x	x	0	2
Fc1ccc(/C=N/Nc2nccnc2Cl)cc1	5	9.5*	39	2	-3	6	8.4*	7.8*
CC(=O)c1ccc(NC(=O)CSc2nc(=O)cc(N)n2-c2ccccc2)cc1	1	8.6*	63*	-13	-4	x	7	8.8*
COc1ccc(C(=O)Nc2cccc(/C(C)=N\NC(=O)c3ccoc3C)c2)cc1OC	0	8.4*	14	-8	-1	9	-3	7.9*
CN1CCCN(C(=O)CNC(=O)c2ccccc2F)CC1	-2	7	0	-8	-3	0	x	x
CN(C)CCCN(C(=O)c1ccc2ccccc2c1)c1nc2cc3c(cc2s1)OCO3	0	-3	x	6	15	2	x	x

Screening results as filed in PubChem BioAssay.
